Sampled rows, rich in hits. Any-hit rate of the full collection: about 28%.
CYP2C19 inhib: inhibitors of human CYP2C19; CYP2C19 Supersomes, luciferin-H EGE luminescence, 30 min; AID 778; inhibition, % at 5 µM; 96,000 compounds, 21% hits;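 active = CYP2C19 inhibition above a set limit at 5 µM in the primary screen, cut at about 50% in these data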
CYP2C9 activ: CYP2C9 (human) activation | P11712 | recombinant CYP2C9, luciferin-H conversion, luminescence; active compounds read high; factor 1 = untreated enzyme, 0 = blocked | activation factor at 5 µM | 96,000 compounds, 1.4% hits | AID 1024;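 active = activation factor of 2 or more for CYP2C9 at a 5 µM dose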
Target sequence (P11712 whole entry, looked up): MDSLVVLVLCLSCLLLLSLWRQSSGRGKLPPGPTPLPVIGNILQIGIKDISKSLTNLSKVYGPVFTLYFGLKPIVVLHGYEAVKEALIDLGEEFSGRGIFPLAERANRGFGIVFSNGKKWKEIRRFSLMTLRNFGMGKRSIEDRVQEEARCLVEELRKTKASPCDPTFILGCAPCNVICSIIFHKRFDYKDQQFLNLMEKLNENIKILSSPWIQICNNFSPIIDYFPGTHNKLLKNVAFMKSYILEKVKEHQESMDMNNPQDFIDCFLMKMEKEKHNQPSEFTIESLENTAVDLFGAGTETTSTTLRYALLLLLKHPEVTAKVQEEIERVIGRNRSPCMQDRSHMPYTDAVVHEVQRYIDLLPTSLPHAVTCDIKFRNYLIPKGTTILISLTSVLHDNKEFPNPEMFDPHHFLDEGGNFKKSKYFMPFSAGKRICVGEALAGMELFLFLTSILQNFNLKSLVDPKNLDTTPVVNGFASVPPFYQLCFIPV
CYP2C9 inhib: blocks human cytochrome P450 2C9; P11712; AID 777; CYP2C9 Supersomes, luciferin-H conversion, luminescence; 96,000 compounds, 20% hits; inhibition, % at 5 µM;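 active = blocking of liver enzyme CYP2C9 beyond about 50% at 5 µM, limit read from the data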
Mac1 fbg enh: enhancers of human CD11b/CD18 binding to fibrinogen; P05107+P11215; K562 CD11b/CD18 adhesion to fibrinogen, ATPlite luminescence; activation, % at 10 µM; 93,000 compounds, 0.07% hits; AID 1499;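 active = 10 µM primary screen giving 50% or more activity, confirmed by 40% or more on retest at that dose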
CYP2C19 act: activators of human cytochrome P450 2C19. 96,000 tested, under 10 active. activation factor at 5 µM. AID 1025. P33261. recombinant CYP2C19, luciferin-H EGE luminescence; active compounds read high; 0 = fully inhibited enzyme, 1 = untreated enzyme;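 active = activation factor of at least 2 at 5 µM in the primary screen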
CD11b adhes inh: blocks human CD11b/CD18 adhesion to fibrinogen. inhibition, % at 10 µM. K562 CD11b/CD18 adhesion to fibrinogen, ATPlite luminescence; Mn2+ added to activate the integrin. 93,000 compounds, 0.54% hits;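 active = primary inhibition of 50% or more at 10 µM, then 40% or more on retest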
A number is an active result.

`Cc1ccc2nc(-c3cccc(NS(C)(=O)=O)c3)cc(-c3ccccc3)c2c1` gave Mac1 fbg enh inactive.
For COc1ccc(NC(=O)COC(=O)[C@@H]2CCCN2C(=O)c2cccs2)cc1 the results were CYP2C19 inhib inactive, CYP2C9 activ inactive, CYP2C9 inhib 60, Mac1 fbg enh inactive, CYP2C19 act inactive and CD11b adhes inh inactive.
For COc1cc(C2NC(=O)NC(C)=C2C(=O)OC2CCCC(C)C2)ccc1O (stereo not given) the results were CYP2C19 inhib inactive, CYP2C9 activ inactive, CYP2C9 inhib inactive, Mac1 fbg enh inactive, CYP2C19 act inactive and CD11b adhes inh inactive.
Screening O=C(c1ccc2c(c1)OCCO2)C1CCN(S(=O)(=O)c2ccccc2F)CC1 returned CYP2C19 inhib inactive, CYP2C9 activ inactive, CYP2C9 inhib inactive and CYP2C19 act inactive.
`c1csc(-c2nn3c(C4COc5ccccc5O4)nnc3s2)c1` (stereo not given) gave CYP2C19 inhib 58, CYP2C9 activ inactive, CYP2C9 inhib 51, Mac1 fbg enh inactive, CYP2C19 act inactive and CD11b adhes inh inactive.
Screening COCCNC(=O)C(c1cccs1)N(C(=O)Cn1nnc2ccccc21)c1ccc2c(c1)OCO2 (stereo not given) returned CYP2C19 inhib inactive, CYP2C9 activ inactive, CYP2C9 inhib inactive, Mac1 fbg enh inactive, CYP2C19 act inactive and CD11b adhes inh inactive.
Cc1c(C(=O)O)oc2ccc(S(=O)(=O)NCc3ccc(F)cc3)cc12 was read as CYP2C19 inhib inactive, CYP2C9 activ inactive, CYP2C9 inhib 72, Mac1 fbg enh inactive, CYP2C19 act inactive and CD11b adhes inh inactive.
Screening O=[N+]([O-])c1cc([N+](=O)[O-])c(N2CCCCCC2)cc1NCCO returned CYP2C19 inhib inactive, CYP2C9 activ inactive, CYP2C9 inhib 70, Mac1 fbg enh inactive, CYP2C19 act inactive and CD11b adhes inh inactive.
Screening COc1ccc(Cc2ccc(OC)c(N)c2)cc1N returned CYP2C19 inhib 66, CYP2C9 activ inactive, CYP2C9 inhib inactive, Mac1 fbg enh inactive, CYP2C19 act inactive and CD11b adhes inh inactive.
For Cc1ccc(C)c(CN2CCCN(C(=O)Cn3ncc4c3-c3ccccc3OC4)C2)c1 the results were CYP2C19 inhib 79, CYP2C9 activ inactive, CYP2C9 inhib 56, Mac1 fbg enh inactive, CYP2C19 act inactive and CD11b adhes inh inactive.
Screening CSc1nnc2c(n1)OC(C)N(C(=O)c1ccccc1)c1ccccc1-2 (stereo not given) returned CYP2C19 inhib inactive, CYP2C9 activ inactive, CYP2C9 inhib 54 and CYP2C19 act inactive.
Screening O=C(CSCC(=O)N1CCCCC1)Nc1nc(-c2cccs2)cs1 returned CYP2C19 inhib inactive, CYP2C9 activ inactive, CYP2C9 inhib inactive, Mac1 fbg enh inactive, CYP2C19 act inactive and CD11b adhes inh inactive.
For COC(CN1C(=O)C(O)=C(C(C)=O)C1c1ccccn1)OC (stereo not given) the results were CYP2C19 inhib inactive, CYP2C9 activ inactive, CYP2C9 inhib inactive, Mac1 fbg enh inactive, CYP2C19 act inactive and CD11b adhes inh inactive.
Screening C=CCNC(=S)N1CCN(CCN=CC2=C(O)CC(c3cccs3)CC2=O)CC1 (stereo not given) returned CYP2C19 inhib inactive, CYP2C9 activ inactive, CYP2C9 inhib inactive, Mac1 fbg enh inactive, CYP2C19 act inactive and CD11b adhes inh inactive.
For CCCC(=O)Nc1ccc2c(c1)nc(CN1CCCCC1)n2C the results were CYP2C19 inhib inactive, CYP2C9 activ inactive, CYP2C9 inhib inactive, Mac1 fbg enh inactive, CYP2C19 act inactive and CD11b adhes inh inactive.
Screening COc1cc(C2C(C(=O)c3ccc(C)o3)=C(O)C(=O)N2c2cc(C)on2)cc(Br)c1O (stereo not given) returned CYP2C19 inhib inactive, CYP2C9 activ inactive, CYP2C9 inhib 66, Mac1 fbg enh inactive, CYP2C19 act inactive and CD11b adhes inh inactive.
For C=CCOC(=O)C1C(=O)CC(C)(O)C(C(=O)OCC=C)C1c1ccc(OCC)cc1 (stereo not given) the results were CYP2C19 inhib inactive, CYP2C9 activ inactive, CYP2C9 inhib inactive, Mac1 fbg enh inactive, CYP2C19 act inactive and CD11b adhes inh inactive.
COCc1cc(=O)[nH]c(Sc2c(-c3ccccc3)c3ccc(Cl)cc3[nH]c2=O)n1 was read as Mac1 fbg enh inactive and CD11b adhes inh inactive.
`COc1ccc(-c2nc(N)ncc2-c2csc(C)n2)c(O)c1` gave CYP2C19 inhib 87, CYP2C9 activ inactive, CYP2C9 inhib inactive, Mac1 fbg enh inactive, CYP2C19 act inactive and CD11b adhes inh inactive.
For Cn1c(=O)c2c(SCc3ccccn3)nc(CC(C)(C)C)nc2n(C)c1=O the results were CYP2C19 inhib inactive, CYP2C9 activ inactive, CYP2C9 inhib 82, Mac1 fbg enh inactive, CYP2C19 act inactive and CD11b adhes inh inactive.
